Bioassay records: PubChem BioAssay, National Center for Advancing Translational Sciences (NCATS)
Hits are enriched below; roughly 8% of the tested compounds scored in any of these assays.
HCMV antiviral: qHTS Assay for inhibitors of the human cytomegalovirus (HCMV) | HFF cells, HCMV-luciferase reporter, 72 h; stronger effect = lower value | activity change, negative = inhibition, % at 57.5 µM | 4.5% of 410,000 active; in the data active = activity change below about -60%; inconclusive = no clear call, values can overlap the other calls; inactive = above about -39%
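Compounds were evaluated in HFFs infected with an HCMV luciferase reporter virus (MOI 1 PFU/cell). Luciferase in lysates collected 72 h post infection served as the replication measure.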
MARV entry inh: qHTS for inhibitors of binding or entry into cells for Marburg Virus | Potency, µM (series often up to 37.8 µM), hits mostly inhibitors | Marburg virus pseudotyped entry inhibition, cell reporter | 1.8% of 300,000 active | AID 540276, 2011; calls by dose curve; tested in HEK293 cells
FMDV antiviral: High Throughput Screening for Foot and Mouth Disease Virus Antivirals; FMDV antiviral cell-based qHTS; Potency, µM (series often up to 57.9 µM), hits mostly inhibitors; 1.2% of 410,000 active; AID 1159524, 2015; calls by dose curve; tested in HEK293T cells; also: read-out not given here; nearly all actives have a fitted effect of over 45% in size
Lassa entry inh: qHTS for Inhibitors of binding or entry into cells for Lassa Virus. Lassa virus pseudotype entry inhibition, cell reporter. Potency, µM (doses to about 37.9 µM), usual class: inhibitors. 1.2% of 300,000 active. AID 540256, 2011; calls by dose curve; tested in HEK293 cells; also: nearly all actives have a fitted effect of over 50% in size
HCV inhibitor: qHTS Assay for Inhibitors of Hepatitis C Virus (HCV); Potency, µM (highest dose often 41.8 µM), most hits filed as inhibitors; Huh7.5.1 HCVcc-Cre infection, luciferase reporter, 44 h; 3.4% of 340,000 active; active = well fitted inhibition curve with a large enough effect; inconclusive = small, poorly fitted or top-dose-only effect, or another doubt; inactive = no such curve, though single readings can be large or run the other way
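Infectious HCV cell culture screen: compound-treated cells (1,000/well, pre-plated 4 h) are infected with HCVcc-Cre at roughly 0.5 moi and grown 44 h. Infection is quantified by luciferase signal after 15 min substrate incubation at room temperature.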
SARS PLpro yeast: qHTS of Yeast-based Assay for SARS-CoV PLP; Potency, µM (top dose mostly 32.9 µM), hits mostly activators; S. cerevisiae expressing SARS-CoV PLpro, growth rescue; 0.19% of 330,000 active; AID 485353, 2010; calls by dose curve; also: nearly all actives have a fitted effect of over 55% in size
A number is an active result; - = inactive; ? = inconclusive; . = no result shown.

SMILES | HCMV antiviral | MARV entry inh | FMDV antiviral | Lassa entry inh | HCV inhibitor | SARS PLpro yeast
COc1ccc(C2(C(=O)NCC3Cc4cccc(-c5nc(C)cnc5C)c4O3)CCCC2)cc1 (stereo not drawn) | . | . | - | . | . | .
Cn1c(=O)cc(OCCCC(=O)NCc2ccccn2)c2ccccc21 | - | - | - | - | - | -
Cn1cc(C(=O)c2ccc(Cl)cc2Cl)cc1C(=O)N/N=C(\N)COc1ccc(Cl)cc1Cl | ? | ? | ? | ? | 12.6µM | ?
O=C1C2=C(Nc3ccccc3SC2c2ccc(Cl)c(Cl)c2)c2ccccc21 (stereo not drawn) | -99.8 | - | - | ? | . | .
CCNc1ccc(-c2nc(-c3ccccn3)no2)cc1[N+](=O)[O-] | -106.2 | - | - | - | . | .
COc1ccccc1-c1sc2cc3c(cc2c1C#Cc1cncn1C)OCO3 | - | . | ? | . | 0.891µM | -
C[C@@H]1CC[C@H]2C(=O)N3[C@@H](CC[C@@H](C)[C@@H]3c3ccc(-c4ccco4)cc3)C(=O)N2[C@@H]1c1ccc(-c2ccco2)cc1 | . | - | . | ? | . | .
O=C(NC(=S)NNC(=O)c1cccs1)c1ccco1 | - | - | - | - | ? | -
CCN(CC)c1ccc(/C=N/Nc2nc(C)cc(C)n2)cc1 | ? | 10µM | - | ? | ? | -
Cc1nc2c3ccccc3nc(SCC(=O)c3ccc(Cl)cc3)n2n1 | - | - | ? | - | 25.1µM | -
Cc1ccc(-n2c3nc(=O)n(C)c(=O)c-3cc3c(Cl)cccc32)c(C)c1 | - | ? | - | - | . | .
CCc1ccc(CNCc2c(C(=O)O)n(Cc3ccc(C)cc3)c3cc(C)ccc23)cc1 | -94 | . | - | ? | . | .
CC1CCN(C(=O)CSc2c(C(C)C)cnc3c2c(=O)n(C)c(=O)n3C)CC1 | ? | . | ? | - | . | .
COc1cccc(C(=O)OCCN2CCCCC2)c1 | -100.3 | - | - | - | - | -
Cc1ccc2cccc(NC(=O)c3ccc(-c4cccc(Cl)c4Cl)o3)c2n1 | - | - | - | - | . | .
CC(C)(C)c1ccc(-n2ncc3c2CCCC3NC(=O)CN2CCCC2=O)cc1 (stereo not drawn) | -67 | - | ? | ? | 10µM | -
COc1ccc(Nc2ncc3c(n2)CC(c2ccc(C)cc2)CC3=O)cc1 (stereo not drawn) | - | ? | - | 0.231µM | - | -
CC(C)(C)NS(=O)(=O)c1ccc(CCC(=O)Nc2cc(Cl)ccc2Oc2ccccc2)cc1 | - | 8.91µM | ? | ? | 8.91µM | -
O=[N+]([O-])c1ccc(Sc2ccncn2)c([N+](=O)[O-])c1 | -86.3 | . | 28.2µM | . | . | .
Cc1ccc[n+](C2=C([O-])c3ccccc3C(=O)C2=O)c1 | - | . | . | . | . | .
CCCN1C(C(=O)c2ccccc2)=C(OC(=O)c2ccc(F)cc2)c2ccccc2S1(=O)=O | -89.6 | - | - | - | . | .
COc1ccc(C(=O)Nc2ccccc2-c2nnn(CC(=O)Nc3ccc4c(c3)OCCO4)n2)cc1 | -62.9 | - | - | - | - | -
N#Cc1cc(C#N)c(SCC(=O)N2CC(=O)Nc3ccccc32)nc1N | - | . | - | . | ? | -
COc1cc2c(cc1OC)C(C)N(C(=O)C(NC(=O)c1ccccc1)C(C)C)CC2 (stereo not drawn) | - | - | - | - | ? | -
O=C(CCc1nnc2n(Cc3ccc(Cl)cc3)c(=O)c3ccccc3n12)NCCN1CCCC1 | - | 10µM | - | ? | 3.55µM | -
SMILES | HCMV antiviral | MARV entry inh | FMDV antiviral | Lassa entry inh | HCV inhibitor | SARS PLpro yeast
CC(C)COc1nc2ccccc2nc1[C@H](C#N)C(=O)NC1CCCCC1 | . | - | . | . | . | .
COc1ccccc1-n1c(/C=C/c2c(C)n(C)c3ccccc23)nc2ccccc2c1=O | -85 | . | ? | ? | . | .
COc1ccc(NC(=O)CSc2ccccn2)cc1OC | - | - | - | - | - | .
COc1cccc(-n2c(/C=C/c3ccccn3)nc3ccccc3c2=O)c1 | ? | ? | - | ? | - | -
C#CCCCO/N=C1\C[C@@H](O)[C@@H](O)[C@@H]2[C@@H]3C(=O)N(Cc4ccccc4)C(=O)[C@@H]3CC[C@H]12 | . | - | . | . | . | .
O=C1C[C@H](NCc2ccc3c(c2)OCO3)C(=O)N1Cc1ccc2c(c1)OCO2 | . | - | . | . | . | .
